# From PubChem BioAssay AID463190 (Sanford-Burnham Center for Chemical Genomics, 2010)
# Screen size: about 330,000 compounds; about 7,300 (2.2%) were called active. The sample holds actives, similar compounds and a random draw of the others, so the mix is not that of the screen. Values without a mark were called inactive.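 The calls were made as follows: active = inhibition of at least 40%; inactive = the rest.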
# Assay: growth inhibitors of tim10-1 mutant yeast, primary screen, luminescence, uHTS (AID 463190);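 also: mutant grown at 25 °C; 0% = DMSO wells with yeast and 100% = wells holding no yeast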
# Conditions: S. cerevisiae tim10-1 ts strain growth, BacTiter-Glo, 24 h; at 20 µM; stronger effect = higher value
row,Structure (SMILES),inhibition
1,O=[N+]([O-])c1ccc(N2CCN(c3ccc(O)cc3)CC2)c(Cl)c1,40.3% (active)
2,Cc1cc(N2C(=O)c3ccc(C(=O)NCc4ccccc4)cc3C2=O)no1,11.1%
3,Cc1c(C)n2c(SCC(=O)N3CCCC3)nnc2[nH]c1=O,0.597%
4,Cn1nc(C(F)(F)F)c(C(=O)Nc2cccc(C(F)(F)F)c2)c1SCc1ccc(Cl)cc1,36%
5,COc1ccc(CN2CC(C(=O)NCCc3ccc(Cl)cc3)CC2=O)cc1 (stereo not drawn),-2.13%
6,COc1cc(NC(=O)COC(=O)c2ccc([N+](=O)[O-])s2)cc(OC)c1OC,30.9%
7,COC(=O)Cc1ccc(NC(=S)NCc2ccc(Cl)cc2)cc1,20.1%
8,CCn1cc(CNC(=O)c2cc([N+](=O)[O-])c(C)c([N+](=O)[O-])c2)cn1,14.3%
9,Cc1cc(C)c2c(n1)sc1c(=O)n(-c3ccccc3)c(=O)[nH]c12,4.48%
10,Cc1cccn2c(=O)c3cc(C(=O)NC4CCCCC4)sc3nc12,19.7%
11,N/C(Cc1ccc([N+](=O)[O-])cc1)=N\OC(=O)COc1ccc2ccccc2c1,68.6% (active)
12,COc1cccc(CNCc2ccc3c(c2)OCO3)c1,-13%
13,CCOc1ccccc1NC(=O)Cn1nnc(C(=O)NCc2cccs2)c1N,10.5%
14,Cc1onc(-c2ccccc2)c1C(=O)Nc1ccccc1C#N,25%
15,Cc1ccc2c(c1)nnc1nnc(SCC(=O)O)n12,-10.5%
16,Cc1nc(NC(=O)C2CCCCC2)sc1C,25.4%
17,COc1ccc(C(=O)C2CCCN(C(=O)c3cc4nc(C)cc(C)n4n3)C2)cc1F (stereo not drawn),26.4%
18,COc1ccc(S(=O)(=O)/N=C2\C=C(NS(=O)(=O)c3ccccc3)C(=O)c3ccccc32)cc1,31.1%
19,O=S1(=O)CCO[C@H]2Cc3ccccc3[C@H]2N1Cc1ccccc1,10%
20,Cc1ccc(N/C(N)=N/c2nc(C(F)(F)F)cc(C(F)(F)F)n2)cc1,14.4%
21,CCC(=O)Nc1nc2ccccc2n1Cc1ccccc1C,40.8% (active)
22,O=C(CN1CCCC1)Nc1sc2c(c1C(=O)Nc1ccccc1)CCCC2,2.11%
23,Cc1ccccc1-c1ccc(Nc2ccc(C(=O)N3CCOCC3)cc2)nn1,3.37%
24,O=C1OC(/C=C/c2ccccc2)=NC/1=C/c1ccco1,45.5% (active)

row,Structure (SMILES),inhibition
1,CC(=O)Oc1c(C(=O)c2nnc(C)o2)c(=O)n(Cc2ccccc2)c2ccccc12,7.1%
2,CCOC(=O)Cc1csc(SCC(=O)Nc2ccc(C)cc2F)n1,18.9%
3,CCOC(=O)c1ccc(N2C(=O)CC(N3CC(C)OC(C)C3)C2=O)cc1 (stereo not drawn),29.9%
4,Clc1ccccc1CSc1nnc(-c2ccco2)c(-c2ccco2)n1,41.7% (active)
5,O=S(=O)(Nc1cccc(Oc2ccc(Cl)cc2)n1)c1ccc(F)cc1,43.9% (active)
6,NS(=O)(=O)c1ccc(CCNC(=S)Nc2ccc(S(N)(=O)=O)cc2)cc1,8.83%
7,Cc1nc2ccccn2c1C(=O)NN=C1CCN(C)CC1,1.25%
8,O=C(Cc1ccccc1)Nc1c(C(=O)N2CCCCCC2)cnn1-c1ccccc1,29.5%
9,O=C(CNS(=O)(=O)c1ccccc1)NCC(=O)OCc1ccccc1F,9.03%
10,CS(=O)(=O)c1ccc(Cl)c(NC(=O)COC(=O)c2cccc(S(=O)(=O)N3CCCC3)c2)c1,-30.8%
11,CC1CCc2c(sc3nc4n(c(=O)c23)CCS4)C1 (stereo not drawn),40.6% (active)
12,CC(C)(C)NC(=O)NC(=O)COC(=O)C1c2ccccc2Oc2ccccc21,23.3%
13,COc1ccccc1C1C(C#N)=C(N)Oc2c1c(-c1ccccc1)nn2-c1ccccc1 (stereo not drawn),40.7% (active)
14,COc1ccc([N+](=O)[O-])cc1NC(=O)CCc1ccccc1,27.1%
15,Cc1ccc(-c2cn3cc(C)ccc3n2)cc1,51.8% (active)
16,O=C(c1ccccn1)c1ncc(C(F)(F)F)cc1Cl,7.58%
17,COC(=O)c1c(C(=O)OC)c(-c2cccc(C)c2)n2c1CS(=O)C2 (stereo not drawn),10.8%
18,COc1ccccc1CC(NC(C)=O)C(=O)NC1CCN(C(=O)Nc2ccccc2Cl)CC1 (stereo not drawn),12%
19,COC(=O)c1cc(S(=O)(=O)NCC2CCN(Cc3ccc(Cl)cc3)CC2)cn1C,-24.4%
20,COc1cc([N+](=O)[O-])ccc1NC(=O)COC(=O)CCOc1ccc(C)cc1,50.3% (active)
21,COC(=O)CCc1sc(Nc2ccc(Br)cc2)nc1-c1ccc(OC)cc1,46.4% (active)
22,CCN(CC)CCN(C(=O)c1cc(Cl)sc1Cl)c1nc2cc3c(cc2s1)OCO3,36.6%
23,CC(=O)Nc1nc2ccccc2n1Cc1ccc(C)cc1,19%
24,COc1ccc(CCNC(=O)c2ccc(CS(=O)(=O)c3ccc(Br)cc3)o2)cc1OC,24.5%

row,Structure (SMILES),inhibition
1,COCCn1nnnc1CN1CCC(NC(=O)Nc2cccc(OC)c2)CC1,-0.459%
2,O=C(CC1CCCCC1)NCc1ccccc1,11.1%
3,CCOC(=O)c1cnc(SCc2nc(N)nc(Nc3ccc(OC)cc3)n2)nc1N,17.6%
4,Cc1noc(C)c1CCC(=O)N1CCCC(CO)(Cc2ccccc2)C1 (stereo not drawn),-14.1%
5,COC(=O)c1cc(NC(=O)c2nn(C)c(=O)c3ccccc23)cc(C(=O)OC)c1,13.9%
6,CCOC(=O)N1CCC(N(CCOC)C(=O)Nc2ccc(C)c(C)c2)CC1,26.7%
7,CC1=C(C(N)=O)C(c2ccc(Br)cc2)n2ncnc2N1 (stereo not drawn),10.7%
8,COc1ccc(C(=O)NCC(=O)N/N=C/c2ccc([N+](=O)[O-])s2)cc1OC,16.7%
9,COc1ccc(NS(=O)(=O)c2ccc3oc(SCC(N)=O)nc3c2)cc1,6.21%
10,Cc1nc(-c2ccccc2)sc1C(=O)/C=C/N(C)C,5.62%
11,O=C(C1CCCN(S(=O)(=O)c2ccccc2)C1)N1CCN(c2ccc(F)cc2)CC1 (stereo not drawn),17.6%
12,Cc1cc(OCC(=O)N2CCN(c3ncccn3)CC2)ccc1Cl,16%
13,O=C(Nc1cc(S(=O)(=O)N2CCOCC2)ccc1Cl)c1cc(=O)c2ccccc2o1,19.5%
14,O=C(N/N=C/c1cccc(Br)c1)c1ccc(N2CCCC2=O)cc1,-37.8%
15,COC(=O)C1=C(C)N=C2SC(C)C(=O)N2C1/C=C/c1ccccc1 (stereo not drawn),19%
16,Cc1cccc(NC(=O)c2nc(S(=O)(=O)Cc3ccccc3)ncc2Cl)c1,23.9%
17,COc1ccc(-n2c(=O)[nH]c3cc(C(=O)NCCc4ccc(OC)c(OC)c4)ccc3c2=O)c(OC)c1,7.83%
18,CCCCN=C1C([N+](=O)[O-])=CC=C2C1=NC1(CCCCC1)N2O,9%
19,Cc1ccc(COC(=O)CN2C(=O)NC3(CCCC3)C2=O)cc1,23.6%
20,Cc1ccc(CC(=O)Nc2cccc(C#N)c2)cc1,22.1%
21,Cc1ccc(NC(=O)CN2CCC3(O)CCCCC3C2c2ccc3c(c2)OCO3)c(C)c1 (stereo not drawn),45.2% (active)
22,CNC(=O)C1CC(=O)N(Cc2ccc3c(c2)OCO3)C(=Nc2ccc(F)cc2)S1 (stereo not drawn),-3.7%
23,CCOc1ccc(NC(=O)c2ccc(NC(=O)CN3C(=O)C(=O)N(CC(C)C)C3=O)cc2)cc1,2.57%
24,Cc1cc(C)c(NC(=O)c2oc3ccccc3c2COc2ccccc2)c(C)c1,17%

row,Structure (SMILES),inhibition
1,CCCCn1c(=S)[nH]c2ccccc2c1=O,30.4%
2,Cc1cn(COC/C=C/c2ccccc2)c(=O)[nH]c1=O,7.72%
3,N/C(=N\OC(=O)CCC1CCCCC1)c1ccccn1,47.6% (active)
4,Cc1cccc(C)c1NC(=O)CN1C(=O)C(C)Oc2ccccc21 (stereo not drawn),3.34%
5,COc1ccc2ccn(C)c2c1,-6.1%
6,CCC1CCCCN1S(=O)(=O)Cc1ccccc1Cl (stereo not drawn),25.3%
7,Fc1ccccc1/C=C1\CCCC2=C1Nc1ncnn1C2c1ccccc1F (stereo not drawn),40.1% (active)
8,CC(=O)c1cc(CN2CCC(n3nccc3NC(=O)c3ccccc3Cl)CC2)cs1,-3.89%
9,Cc1cc(C)cc(NC(=O)CCN2C(=O)c3ccccc3C2=O)c1,15.2%
10,Cc1ccc(-c2csc(NC(=O)C3=COCCO3)n2)cc1C,40.5% (active)
11,CCOc1ccc(CN2CCN(Cc3ccon3)CC2CCO)cc1 (stereo not drawn),9.62%
12,O=C(NCc1ccccc1)C(c1cccnc1)N(C(=O)c1csnn1)c1ccc(F)cc1 (stereo not drawn),-25%
13,CCc1cccc(C)c1NC(=O)COC(=O)CC1CCCC1,2.51%
14,CNC(=O)c1csc(-c2ccccc2)n1,8.44%
15,C/C(N)=C(/C#N)C(=O)COC(=O)c1cc(-c2ccc(C)cc2)nc2ccccc12,11.4%
16,CCOC(=O)c1c(Cc2ccc(Cl)cc2)c[nH]c1C,29.9%
17,CCOC(=O)C1CCN(C(=O)c2ccccc2N(C)S(=O)(=O)c2ccccc2)CC1,25%
18,Cc1cc(C)n(S(=O)(=O)c2cccc([N+](=O)[O-])c2)n1,12.8%
19,CCOC(=O)c1cc(C(C)C)sc1NC(=O)COC(=O)c1nccnc1N,9.86%
20,CCCC(NC(=O)c1ccco1)c1nc2ccccc2[nH]1 (stereo not drawn),14.1%
21,O=Cc1ccc(OCc2cn3ccccc3n2)cc1,-8%
